In PubChem BioAssay AID1159580 (chemical genetic matrix, 2015):
The campaign covered roughly 5,500 compounds. About 2,000 (36%) were called active. Inconclusive results (about 18%) are left out. No stated cut-off is given here; in the data, active means normalized growth mostly below about 0.91 (no sharp cut-off); inconclusive means no clear call, values can overlap the other calls; inactive means mostly above about 0.92. This is one part of the list.

Test: chemical genetic growth profiling, strain panel (AID 1159580);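 further: tested at 20 µM; growth read once vehicle control cultures reached saturation at 30 °C; 1 = growth at the plate median or of vehicle wells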
Conditions: growth OD

Measured: normalized growth

O=C(OCc1ccccc1)c1ccccc1
active: S. cerevisiae deletion strains, locus YKR001C, strain vps1, stronger effect = lower value 0.789 | S. cerevisiae deletion strains, locus YLR113W, strain HOG1, stronger effect = lower value 0.783 | S. cerevisiae deletion strains, locus YLR262C, strain YPT6 (second series), stronger effect = lower value 0.739 | S. cerevisiae deletion strains, locus YLR320W, strain mms22, stronger effect = lower value 0.835 | S. cerevisiae deletion strains, locus YNL071W, strain lat1, stronger effect = lower value 0.889 | S. cerevisiae deletion strains, locus YNL307C, strain MCK1, stronger effect = lower value 0.798 | S. cerevisiae deletion strains, locus YOR106W, strain vam3, stronger effect = lower value 0.859 | S. cerevisiae deletion strains, locus YOR184W, strain ser1, stronger effect = lower value 0.655 | S. cerevisiae deletion strains, locus YOR231W, strain MKK1, stronger effect = lower value 0.86
inactive: S. cerevisiae deletion strains, locus YKL009W, strain mrt4, stronger effect = lower value 0.934 | S. cerevisiae deletion strains, locus YKL068W, stronger effect = lower value 0.961 | S. cerevisiae deletion strains, locus YKL085W, strain MDH1 (second series), stronger effect = lower value 0.957 | S. cerevisiae deletion strains, locus YKL085W, strain MDH1, stronger effect = lower value 0.957 | S. cerevisiae deletion strains, locus YKL160W, strain elf1, stronger effect = lower value 0.951 | S. cerevisiae deletion strains, locus YKL190W, strain CNB1, stronger effect = lower value 1 | S. cerevisiae deletion strains, locus YKR026C, strain gcn3, stronger effect = lower value 0.954 | S. cerevisiae deletion strains, locus YKR091W, strain srl3, stronger effect = lower value 0.952 | S. cerevisiae deletion strains, locus YLL001W, strain dnm1, stronger effect = lower value 0.945 | S. cerevisiae deletion strains, locus YLL026W, stronger effect = lower value 0.953 | S. cerevisiae deletion strains, locus YLL041C, strain sdh2, stronger effect = lower value 0.965 | S. cerevisiae deletion strains, locus YLR027C, strain aat2, stronger effect = lower value 0.954 | S. cerevisiae deletion strains, locus YLR039C, strain RIC1, stronger effect = lower value 0.83 | S. cerevisiae deletion strains, locus YLR058C, strain SHM2, stronger effect = lower value 0.987 | S. cerevisiae deletion strains, locus YLR102C, strain apc9, stronger effect = lower value 0.969 | S. cerevisiae deletion strains, locus YLR221C, strain rsa3, stronger effect = lower value 0.925 | S. cerevisiae deletion strains, locus YLR258W, strain gsy2, stronger effect = lower value 0.956 | S. cerevisiae deletion strains, locus YLR262C, strain YPT6, stronger effect = lower value 0.839 | S. cerevisiae deletion strains, locus YLR268W, strain sec22, stronger effect = lower value 0.941 | S. cerevisiae deletion strains, locus YLR330W, strain CHS5, stronger effect = lower value 0.982 | S. cerevisiae deletion strains, locus YLR342W, strain FKS1 (second series), stronger effect = lower value 0.906 | S. cerevisiae deletion strains, locus YLR342W, strain FKS1, stronger effect = lower value 0.944 | S. cerevisiae deletion strains, locus YLR357W, strain rsc2, stronger effect = lower value 1.05 | S. cerevisiae deletion strains, locus YLR370C, strain arc18, stronger effect = lower value 0.969 | S. cerevisiae deletion strains, locus YLR371W, strain rom2, stronger effect = lower value 0.966 | S. cerevisiae deletion strains, locus YLR384C, strain iki3, stronger effect = lower value 0.974 | S. cerevisiae deletion strains, locus YLR418C, strain cdc73, stronger effect = lower value 0.885 | S. cerevisiae deletion strains, locus YML016C, strain PPZ1, stronger effect = lower value 0.991 | S. cerevisiae deletion strains, locus YML032C, strain rad52, stronger effect = lower value 0.948 | S. cerevisiae deletion strains, locus YML120C, strain ndi1, stronger effect = lower value 0.939 | S. cerevisiae deletion strains, locus YML124C, strain tub3, stronger effect = lower value 0.969 | S. cerevisiae deletion strains, locus YMR058W, strain fet3, stronger effect = lower value 0.952 | S. cerevisiae deletion strains, locus YMR078C, strain ctf18, stronger effect = lower value 0.957 | S. cerevisiae deletion strains, locus YMR125W, strain sto1, stronger effect = lower value 0.966 | S. cerevisiae deletion strains, locus YMR129W, stronger effect = lower value 0.967 | S. cerevisiae deletion strains, locus YMR205C, strain PFK2, stronger effect = lower value 0.899 | S. cerevisiae deletion strains, locus YMR223W, strain ubp8, stronger effect = lower value 0.925 | S. cerevisiae deletion strains, locus YMR231W, strain pep5, stronger effect = lower value 0.984 | S. cerevisiae deletion strains, locus YMR263W, strain SAP30, stronger effect = lower value 0.981 | S. cerevisiae deletion strains, locus YMR307W, strain GAS1, stronger effect = lower value 1.06 | S. cerevisiae deletion strains, locus YNL067W, strain RPL9B, stronger effect = lower value 0.954 | S. cerevisiae deletion strains, locus YNL128W, strain TEP1, stronger effect = lower value 0.989 | S. cerevisiae deletion strains, locus YNL183C, strain NPR1, stronger effect = lower value 0.868 | S. cerevisiae deletion strains, locus YNL209W, strain ssb2, stronger effect = lower value 0.968 | S. cerevisiae deletion strains, locus YNL233W, strain BNI4, stronger effect = lower value 0.931 | S. cerevisiae deletion strains, locus YNL248C, strain rpa49, stronger effect = lower value 0.905 | S. cerevisiae deletion strains, locus YNL250W, strain rad50, stronger effect = lower value 0.987 | S. cerevisiae deletion strains, locus YNL271C, strain bni1, stronger effect = lower value 0.95 | S. cerevisiae deletion strains, locus YNL298W, strain CLA4, stronger effect = lower value 0.954 | S. cerevisiae deletion strains, locus YNL322C, strain KRE1 (second series), stronger effect = lower value 0.973 | S. cerevisiae deletion strains, locus YNL322C, strain KRE1, stronger effect = lower value 0.989 | S. cerevisiae deletion strains, locus YNR049C, strain mso1, stronger effect = lower value 0.954 | S. cerevisiae deletion strains, locus YNR052C, strain pop2, stronger effect = lower value 1 | S. cerevisiae deletion strains, locus YOL006C, strain TOP1, stronger effect = lower value 0.725 | S. cerevisiae deletion strains, locus YOL012C, strain htz1 1.34 | S. cerevisiae deletion strains, locus YOL147C, strain pex11, stronger effect = lower value 0.974 | S. cerevisiae deletion strains, locus YOR001W, strain rrp6, stronger effect = lower value 0.916 | S. cerevisiae deletion strains, locus YOR061W, strain CKA2, stronger effect = lower value 0.988 | S. cerevisiae deletion strains, locus YOR069W, strain VPS5, stronger effect = lower value 0.991 | S. cerevisiae deletion strains, locus YOR070C, strain gyp1, stronger effect = lower value 0.965 | S. cerevisiae deletion strains, locus YOR080W, strain dia2, stronger effect = lower value 0.985 | S. cerevisiae deletion strains, locus YOR083W, strain WHI5, stronger effect = lower value 0.97 | S. cerevisiae deletion strains, locus YOR136W, strain idh2, stronger effect = lower value 0.987 | S. cerevisiae deletion strains, locus YOR144C, strain elg1, stronger effect = lower value 0.974 | S. cerevisiae deletion strains, locus YOR265W, strain rbl2, stronger effect = lower value 0.957 | S. cerevisiae deletion strains, locus YOR270C, strain vph1, stronger effect = lower value 0.927 | S. cerevisiae deletion strains, locus YOR290C, strain snf2, stronger effect = lower value 0.941 | S. cerevisiae deletion strains, locus YOR316C, strain cot1, stronger effect = lower value 0.974 | S. cerevisiae deletion strains, locus YPL051W, strain arl3, stronger effect = lower value 0.96 | S. cerevisiae deletion strains, locus YPL078C, strain atp4, stronger effect = lower value 0.933 | S. cerevisiae deletion strains, locus YPL106C, strain sse1, stronger effect = lower value 1 | S. cerevisiae deletion strains, locus YPL240C, strain hsp82, stronger effect = lower value 0.958 | S. cerevisiae deletion strains, locus YPL241C, strain CIN2, stronger effect = lower value 0.99 | S. cerevisiae deletion strains, locus YPL256C, strain CLN2, stronger effect = lower value 0.832 | S. cerevisiae deletion strains, locus YPR119W, strain clb2, stronger effect = lower value 0.975 | S. cerevisiae deletion strains, locus YPR141C, strain kar3, stronger effect = lower value 0.949 | S. cerevisiae deletion strains, locus YPR163C, strain tif3, stronger effect = lower value 0.975 | S. cerevisiae deletion strains, locus YPR167C, strain met16, stronger effect = lower value 0.96 | S. cerevisiae deletion strains, strain wtn01, stronger effect = lower value 0.928 | S. cerevisiae strains, strain wild type, stronger effect = lower value 0.984
